# Source: PubChem BioAssay (Tox21)
# Several values for one entry are separate records, joined by “and”; a condition that tells them apart may be missing. Identical values can stand only once. Values without a mark were called inactive. Entries that show only a call come without a potency. Where a structure was tested more than once in an assay, its records may differ in their call. Activity calls are given as the source filed them. Calls come from the whole dose curve.
# Target: Estrogen receptor (Homo sapiens) (UniProt P03372)
# Sequence (P03372 whole entry, looked up): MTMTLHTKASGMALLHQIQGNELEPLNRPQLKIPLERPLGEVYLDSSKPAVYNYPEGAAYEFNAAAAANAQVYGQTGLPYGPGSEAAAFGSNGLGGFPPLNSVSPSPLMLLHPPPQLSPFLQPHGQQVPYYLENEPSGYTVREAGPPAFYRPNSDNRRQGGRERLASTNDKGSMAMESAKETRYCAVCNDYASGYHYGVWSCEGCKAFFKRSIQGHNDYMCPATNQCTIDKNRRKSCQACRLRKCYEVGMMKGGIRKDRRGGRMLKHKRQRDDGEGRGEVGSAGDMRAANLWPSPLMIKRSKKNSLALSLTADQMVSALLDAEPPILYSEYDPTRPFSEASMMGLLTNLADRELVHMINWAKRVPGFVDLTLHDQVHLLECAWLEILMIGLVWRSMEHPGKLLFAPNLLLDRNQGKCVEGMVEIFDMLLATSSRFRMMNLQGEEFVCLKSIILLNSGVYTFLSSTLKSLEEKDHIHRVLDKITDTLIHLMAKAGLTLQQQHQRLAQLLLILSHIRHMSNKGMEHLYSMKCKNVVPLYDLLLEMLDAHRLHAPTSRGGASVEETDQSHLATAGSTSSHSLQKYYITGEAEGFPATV
# Test: qHTS assay to identify small molecule agonists of the estrogen receptor alpha (ER-alpha) signaling pathway in the presence of an antagonist (AID 1259383); note: nearly all actives have a fitted effect of over 15% in size; for activation: top concentration of the series differs between compounds
# Details: VM7Luc4E2 cells, ERE-luciferase, +ICI-182,780, 22 h; series mostly up to 92.4 µM
# Excerpt: National Center for Advancing Translational Sciences [NCATS] NIH Chemical Genomics Center [NCGC] U.S. Environmental Protection Agency [EPA] National Institutes of Environmental Health Sciences [NIEHS] National Toxicology Program [NTP] Assay overview: Estrogen receptor (ER), a member of nuclear hormone receptor plays an important role in development, metabolic homeostasis and reproduction. Two subtypes of ER, ER-alpha and ER-beta, have similar expression patterns with some uniqueness in both types. Endocrine disrupting chemicals (EDCs) and their interactions with steroid hormone receptors like ER causes disruption of normal endocrine function. Therefore, it is important to understand the effect of environmental chemicals in ER signaling pathway. For identifying ER agonists, VM7Luc4E2 cell line has been used in the current assay. VM7Luc4E2 cell line (provided by Denison MS, University of California) endogenously expresses full-length ER-alpha and is stably transfected with a plasmid containing four estrogen responsive elements (ERE) upstream of a luciferase reporter gene. This current screening for measuring luciferase reporter gene activity using VM7Luc4E2 cells against Tox21 10K library collection is a confirmation study on agonist mode screening in presence of ER-antagonist (ICI-182,780) at 10.0nM final concentration.
# Assay Protocol Summary: VM7Luc4E2 cells were cultured in phenol red free assay medium containing 10% charcoal stripped FBS for 5 days prior to the assay. The cells were dispensed at 4,000 cells in 4uL of assay medium per well into white wall/solid-bottom 1536-well plates (Corning Life Sciences, Corning, NY) using a Multidrop Combi (Thermo Fisher Scientific Inc., Waltham, MA) dispenser. After the assay plates were incubated at 37C and 5% CO2 for 24hr, 1uL of 10.0nM (final concentration) ICI-182,780 or assay buffer was added using two separate tips of Flying Reagent Dispenser (FRD, Aurora Discovery, San Diego, CA). Then 23nL of compounds dissolved in DMSO at 15 concentrations and positive controls or DMSO only was transferred to the assay plates by a Pintool station (Wako, San Diego, CA). The assay plates were incubated at 37C and 5% CO2 for 22hr. For luciferase read, 4uL/well ONE-Glo reagent (Promega Corporation, Madison, WI) was added to each well using FRD and after 30min incubation at room temperature, luminescence signal was measured on ViewLux plate reader (PerkinElmer, Shelton, CT).
# Potency is the fitted concentration of half-maximal effect.
Structure (SMILES),Potency,activation
CCC(C)OC(=O)c1ccc(O)cc1 (stereo not given),19.4 µM (active) and 48.6 µM (active),
C[C@]12CC[C@H]3[C@@H](CCC4=CC(=O)CC[C@@]43C)[C@@H]1CC[C@@H]2C(=O)CO,inactive,
C#C[C@]1(O)CC[C@H]2[C@@H]3CCc4cc(OC)ccc4[C@H]3CC[C@@]21C,137 nM (active) and 211 nM (active),
O=C(Nc1ccc(Cl)cc1)Nc1ccc(Cl)c(Cl)c1,inactive,
C#C[C@]1(O)CC[C@H]2[C@@H]3CCC4=Cc5oncc5C[C@]4(C)[C@H]3CC[C@@]21C,inactive,
CC(=O)Oc1ccccc1C(=O)Nc1ncc([N+](=O)[O-])s1,inactive,
CC(=O)CC/C=C(\C)CCC=C(C)C,inactive,
CCC(C)(O)CCCC(C)C (stereo not given),inactive,
C[C@]12CCC(=O)C=C1CC[C@@H]1[C@@H]2C(=O)C[C@@]2(C)[C@H]1CC[C@]2(O)C(=O)CO,inactive,
Cc1cccc(C(=O)O)c1,inactive,
CN(C)CCC=C1c2ccccc2CCc2ccccc21,inactive,
CC(C)OC(=O)C(C)(C)Oc1ccc(C(=O)c2ccc(Cl)cc2)cc1,inactive,
c1ccc2c(c1)Oc1ccccc1S2,inactive,
O=C(COc1ccc(Cl)cc1)N1CCN(Cc2ccc3c(c2)OCO3)CC1,inactive,
COc1ccccc1/C=C/C=O,inactive,
CN(C)CCN(Cc1cccs1)c1ccccn1,inactive,
CC(CCC(=O)O)(c1ccc(O)cc1)c1ccc(O)cc1,inactive,
C=CC(C)(CCC=C(C)C)OC(C)=O (stereo not given),inactive,
CCCCOCCOCCOCCO,inactive,
CC1=CCC(C(C)(C)O)CC1 (stereo not given),inactive,

Structure (SMILES),Potency,activation
COc1ccc(OC)c(C(O)CNC(=O)CN)c1 (stereo not given),inactive,
CCCCc1oc2ccccc2c1C(=O)c1cc(I)c(OCCN(CC)CC)c(I)c1,inactive,
Cc1ccc2c(n1)Oc1ccc(C(C)C(=O)OCC(=O)N(C)C)cc1C2 (stereo not given),inactive,
C=C(C)C1CC=C(C)CC1 (stereo not given),inactive,
c1cc(N(CC2CO2)CC2CO2)ccc1OCC1CO1 (stereo not given),inactive,
COC(=O)Nc1nc2ccc(S(=O)c3ccccc3)cc2[nH]1 (stereo not given),inactive,
Cc1cccc(N(C)C(=S)Oc2ccc3ccccc3c2)c1,inactive,
CCC(C)CO (stereo not given),inactive,
OC(CCl)CCl,inactive,
O=CCCCC=O,inactive,
O=C(Nc1ccc([N+](=O)[O-])cc1Cl)c1cc(Cl)ccc1O,77 nM (active),-10.6% [at 19 µM]
COc1cccc2c1C(=O)c1c(O)c3c(c(O)c1C2=O)C[C@@](O)(C(=O)CO)C[C@@H]3O[C@H]1C[C@H](N)[C@H](O)[C@H](C)O1,inactive,
CCCCCCCCCCCO,inactive,
Cc1cccc([N+](=O)[O-])c1C,inactive,
Cn1cnc([N+](=O)[O-])c1Sc1ncnc2nc[nH]c12,inactive,
O=C(OCc1ccccc1)c1ccccc1O,inactive,
CCCCNS(=O)(=O)c1ccccc1,inactive,
O=Cc1ccccc1O,inactive,
CC(C)OB(OC(C)C)OC(C)C,inactive,
